Screening data as filed in PubChem BioAssay.
This is a sample that favours compounds with a hit; in the whole collection about 7.4% have one here.
Rab9 promoter act: qHTS Assay for Rab9 Promoter Activators; AID 485297, 2010; Potency, µM (doses to about 9.22 µM), usual class: activators; 2.8% of 320,000 active; Huh7 Rab9 promoter-luciferase reporter, luminescence, 24 h; note: nearly all actives have a fitted effect of over 60% in size
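Promoter activation is measured as luciferase luminescence in Huh7 cells stably transfected with a Rab9 promoter–luciferase construct, following 24 h compound exposure at 37 °C and 10 min reagent incubation at ambient temperature.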
NPC1 promoter act: qHTS Assay for NPC1 Promoter Activators; 2.4% of 320,000 active; Potency, µM (highest dose often 9.22 µM), actives largely listed as activators; Huh7 NPC1 promoter luciferase reporter, 24 h; AID 485313, 2010; note: nearly all actives have a fitted effect of over 60% in size
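Huh7 cells stably carrying NPC1 promoter–luciferase, plated in Opti-MEM with 10% FBS for 2 h, were exposed to compound in DMSO for 24 h at 37 °C; luciferase reagent was added for 10 min and luminescence read.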
ELG1 genotox: qHTS screen for small molecules that induce genotoxicity in human embryonic kidney (HEK293T) cells expressing luciferase-tagged ELG1. 1.3% of 330,000 active. Potency, µM (doses to about 46 µM), most hits filed as activators. AID 504466, 2011. HEK293T ELG1-luciferase reporter, luminescence, 16 h; note: nearly all actives have a fitted effect of over 60% in size
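ELG1-luciferase HEK293T cells, 2,000/well; compound pinned in; 16 hr, 37 °C, 5% CO2; ONE-Glo, 30 min RT; luminescence on CCD imager.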
SMN2 splice up: qHTS Assay for Enhancers of SMN2 Splice Variant Expression; HEK293 SMN2-luciferase splicing reporter, luminescence, 30-36 h; 2.8% of 210,000 active; Potency, µM (top dose mostly 46.1 µM), most hits filed as activators; note: nearly all actives have a fitted effect of over 55% in size
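HEK293 cells carry an SMN2 […]–luciferase reporter in which exon 7 inclusion puts luciferase in frame. Cells were plated 10-12 h before compound addition, then incubated 30-36 h at 37C. ONE-Glo luminescence was read; sodium butyrate at 4.5 mM final served as control.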
FLuc modulator: qHTS profiling assay for firefly luciferase inhibitor/activator using purifed enzyme and Km concentrations of substrates (counterscreen for miR-21 project). purified FLuc, Km substrates, luminescence inhibition. AID 588342, 2011. Potency, µM (series often up to 57.5 µM), usual class: inhibitors. 6.9% of 360,000 active; note: nearly all actives have a fitted effect of over 55% in size
Target sequence (P08659 whole entry, looked up): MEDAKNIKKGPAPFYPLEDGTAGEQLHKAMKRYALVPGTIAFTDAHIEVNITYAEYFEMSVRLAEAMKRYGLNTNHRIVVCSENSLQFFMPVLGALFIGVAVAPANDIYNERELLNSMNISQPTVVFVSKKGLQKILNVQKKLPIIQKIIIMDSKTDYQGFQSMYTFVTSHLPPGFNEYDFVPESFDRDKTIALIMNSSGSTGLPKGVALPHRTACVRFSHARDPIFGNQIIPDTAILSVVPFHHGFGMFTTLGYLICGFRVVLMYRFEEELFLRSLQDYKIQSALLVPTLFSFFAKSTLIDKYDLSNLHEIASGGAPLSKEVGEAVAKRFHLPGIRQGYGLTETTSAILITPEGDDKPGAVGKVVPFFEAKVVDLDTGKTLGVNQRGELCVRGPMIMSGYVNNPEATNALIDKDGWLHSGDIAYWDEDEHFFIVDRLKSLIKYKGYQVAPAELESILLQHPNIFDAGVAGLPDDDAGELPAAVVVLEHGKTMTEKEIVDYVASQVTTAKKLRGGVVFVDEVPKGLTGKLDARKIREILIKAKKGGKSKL
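Biochemical qHTS of compounds, final roughly 60 µM downward over six points, against 10 nM purified firefly luciferase using Km concentrations of substrates (10 uM D-luciferin, 10 uM ATP) in Tris acetate pH 7.5 buffer; luminescence output.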
Hits are given with their value; - = inactive; ? = inconclusive; . = no result given; [ ] = dose if it differs, or a comment. Calls come from the whole dose curve; as a rule, active = well fitted curve in the direction sought with a large enough effect; inconclusive = small, poorly fitted or top-dose-only effect, or another doubt; inactive = no such curve, though single readings can be large; an effect the other way counts as inactive or inconclusive.

SMILES	Rab9 promoter act	NPC1 promoter act	ELG1 genotox	SMN2 splice up	FLuc modulator
COc1ccc(CNC(=O)c2cccnc2)cc1	-	-	-	.	-
COc1ccc(CNC(=O)CN(c2cc(C(F)(F)F)ccc2Cl)S(C)(=O)=O)cc1	.	.	.	-	?
CCCN(CC(=O)Nc1ccccc1C)C(=O)c1ccc(NC2CC2)c([N+](=O)[O-])c1	-	-	-	.	-
NS(=O)(=O)c1ccc2nc(NC(=O)Nc3ccccc3F)sc2c1	0.4µM	0.5µM	3.3µM	.	1.3µM
O=C(Nc1cccc(-c2nc3ncccc3o2)c1)c1ccccc1	-	-	-	-	?
Cc1ccc(NC(=O)CN(C)S(=O)(=O)c2cccs2)c(Br)c1	-	-	-	.	24µM
COc1cccc(C(=O)/C=C/c2ccc(SC)cc2)c1	-	-	-	-	3.4µM
CC(C)c1ccc2oc(-c3ccc(N)cc3)nc2c1	0.56µM	0.56µM	?	.	0.19µM
Cc1nc(-c2ccccn2)nc(N(C)c2ccccc2)c1Cl	-	-	-	.	15µM
O=S(=O)(c1ccc(F)cc1)N1CCC2(CC1)OCCN2S(=O)(=O)c1cccs1	-	-	-	.	-
Cc1ccc(NC(=O)Cn2c(-c3nonc3N)nc3ccccc32)cc1C	.	.	.	10µM	-
COc1ccc(-c2cn3nc(SCC(=O)Nc4ccc(C)c(Cl)c4)ccc3n2)cc1	.	.	.	.	2.7µM
Cc1cc(C)c2c(N)c(C(=O)Nc3ccccc3C(F)(F)F)sc2n1	.	.	.	.	-
O=C(Nc1cc2c3c(c1)CC(=O)N3CCC2)c1ccc(Br)cc1	-	-	-	.	15µM
O=C(Nc1cccc(Oc2ccc3c(c2)C(=O)NC3=O)c1)c1cccs1	-	-	-	-	-
O=C(CN1CSCC1=O)N1CCN(S(=O)(=O)c2ccc(Cl)cc2)CC1	-	-	-	.	-
Cc1noc(NS(=O)(=O)c2ccc(NC(=O)/C=C/c3ccc(C(C)C)cc3)cc2)c1C	-	-	-	.	11µM
O=C(Nc1ccc(Cl)cc1)C1CCCN(c2ncnc3c2nc2n3CCCCC2)C1 (centres undefined)	-	-	-	.	-
Cc1nc2cc(-c3ccccc3)sc2c(=O)n1N	?	?	-	1.4µM	0.67µM
O=C(CSc1nnc(CNC(=O)c2ccccc2F)n1-c1ccccc1)Nc1ccccc1F	.	.	.	-	-
O=C(COc1ccccc1)Nc1nnc(-c2ccc3c(c2)CCCC3)o1	?	?	18.4µM	?	?
CCOC(=O)c1cnc2c(ccc3ccccc32)c1NCCCN(C)C	-	-	?	.	7.6µM
COc1ccc(-c2noc(-c3ccccc3Cl)n2)cc1OC	2.51µM	3.16µM	?	5.62µM	2.69µM
CCc1ccccc1NC(=S)N(CCOC)C(C)c1ccco1 (centres undefined)	-	-	-	.	-
CC(C)(C)OC(=O)CN1C(=O)S/C(=C\c2ccc(-c3cccc(C(=O)O)c3)o2)C1=O	3.16µM	?	?	.	15.1µM
SMILES	Rab9 promoter act	NPC1 promoter act	ELG1 genotox	SMN2 splice up	FLuc modulator
O=C(Nc1sc2c(c1C(=O)O)CCCC2)c1cccs1	-	-	-	?	17µM
Oc1ccc(Cl)cc1N=Nc1ccccc1	-	-	-	.	13.5µM
O=C(Nc1cccc(S(=O)(=O)N2CCOCC2)c1)c1cc2c(s1)CCC2	-	-	-	-	15µM
Cc1c(C(=O)NCc2ccccc2CN2CCCC2)oc2ccc(F)cc12	-	-	-	.	-
Cc1cc(-c2nnc(CCC(=O)N(C)CCc3ccccc3)o2)no1	-	-	?	.	?
CCN1CCN(C(=O)CN2C(=O)c3ccccc3S2(=O)=O)CC1	2.51µM	?	?	.	?
COc1ccc(NC(=O)c2ccc(S(=O)(=O)N(C)C)cc2)cc1OC	-	-	-	-	-
CN(C)C1(CNC(=S)Nc2ccccc2C(F)(F)F)CCCCC1	-	-	-	.	-
Cc1[nH]n(-c2ccccc2)c(=O)c1/C=N\NC(=O)C1COc2ccccc2O1 (centres undefined)	?	?	?	-	1.9µM
CCn1nc(C(=O)OCC(=O)c2ccc(F)cc2)c2ccccc2c1=O	-	-	-	-	-
COc1ccc(CN(C(=O)c2cc3ccccc3oc2=O)C2CCS(=O)(=O)C2)cc1 (centres undefined)	-	-	-	-	-
Cc1ccc(NC(=O)CN(C)C(=O)c2cc3ccccc3o2)cc1	-	-	-	-	-
O=C(C[n+]1ccccc1)c1ccc(-c2ccccc2)cc1	-	-	-	.	-
CCC(NS(=O)(=O)c1ccc(C)cc1)C(=O)N1CCOCCOCCOCCOCC1 (centres undefined)	-	-	-	.	-
O=C(N/N=C/c1c[nH]c2ccccc12)c1cc(Br)ccc1O	-	-	-	.	26.9µM
O=C(Nc1ccccn1)c1ccc(Cl)c(S(=O)(=O)N2CCCCCC2)c1	?	-	-	.	21.3µM
COc1ccccc1C(=O)NC(=O)COC(=O)C1CCC1	-	-	-	.	8.49µM
Cc1[nH]c2ccccc2c1C1=NNC(=Nc2ccc(F)cc2)SC1	-	-	-	-	-
Cc1ccc(NC(=O)Cn2c(=O)n(CCC(=O)NCc3ccccc3Cl)c(=O)c3ccccc32)c(C)c1	.	.	.	-	-
COc1ccc(OC)c(CNC(=O)c2cc3ccc4cccnc4c3[nH]2)c1	.	.	.	.	-
O=C(/C=C/c1cccs1)NC1CC1	-	-	-	-	-
CCNC(=S)NNC(=O)c1cc(-c2cccc(OC)c2)nc2ccccc12	-	-	?	?	0.675µM
O=C(O)c1ccc(CNCc2ccccc2)cc1	.	.	.	-[9.22 µM]	.
CC(=O)Nc1nc(C)c(-c2csc(Nc3ccc(O)cc3)n2)s1	-	-	-	-	?
Cc1cccc(C)c1NC(=O)c1sc(-n2nc(C)c(Cc3ccccc3)c2C)nc1C	.	.	.	.	-
SMILES	Rab9 promoter act	NPC1 promoter act	ELG1 genotox	SMN2 splice up	FLuc modulator
COc1cccc(CNC(=O)CC(c2ccc(C)cc2)N2Cc3ccccc3C2=O)c1 (centres undefined)	.	.	.	.	-
COC(=O)c1cc(NC(=O)CN(c2ccccc2)S(=O)(=O)N(C)C)ccc1Cl	.	.	.	-	-
O=C(COC(=O)COc1ccccc1)NCCc1ccccc1	-	-	-	.	-
Clc1ccc2ccc3cccnc3c2n1	-[1.84 µM]	-	-	.	-
O=C(Nc1ccc2oc(-c3cccnc3)nc2c1)c1ccco1	?	?	-	-	15.1µM
CCOC(=O)c1cnc(SCc2ccccc2)nc1N	0.891µM	1.58µM	7.31µM	5.62µM	2.13µM
O=[N+]([O-])c1cccc(-c2nnc(-c3ccc4c(c3)OCO4)o2)c1	2.2µM	2.5µM	?	11µM	2.7µM
COc1ccccc1C(=O)NC(=O)CSc1nc(C)cs1	-	-	-	.	13µM
O=C(Nc1nnc(-c2ccc(Br)cc2)o1)c1cccc(N2C(=O)CCC2=O)c1	-	-	-	.	12µM
